Several values for one entry are separate records, joined by “and”; a condition that tells them apart may be missing. Equal entries are not always repeated. Inconclusive results are not listed. A structure can be active in one record and inactive in another. Activity calls are given as the source filed them. The call rests on the fitted dose curve.
test: qHTS assay for small molecule agonists of the p53 signaling pathway - cell viability (AID 651633); conditions: p53RE-bla HCT-116 viability, ATP luminescence, 16 h; series mostly up to 83.3 µM; activity change, negative = cytotoxicity: at the top concentration; further: nearly all actives have a fitted effect of over 30% in size;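 on activity change, negative = cytotoxicity: p53RE-bla HCT reporter cells with a stable beta-lactamase p53 reporter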
Description: National Center for Advancing Translational Sciences [NCATS]
NIH Chemical Genomics Center [NCGC]
U.S. Environmental Protection Agency [EPA]
National Institutes of Environmental Health Sciences [NIEHS]
National Toxicology Program [NTP]
U.S. Food and Drug Administration [FDA]
p53, a tumor suppressor protein, is activated following cellular insult, including DNA damage and other cellular stresses. The activation of p53 regulates cell fate by inducing DNA repair, cell cycle arrest, apoptosis, or cellular senescence. The activation of p53, therefore, is a good indicator of DNA damage and other cellular stresses. […] The activation of the reporter gene under culture conditions can be detected by fluorescence intensity. This cell line was used to screen the Tox21 compound library in a 1536-well plate format and to identify agonists that activate the p53 signaling pathway.
Tox21 Assay Protocol Summary:
The p53RE-bla cells were dispensed at 4,000 cells/5 ul/well in 1536-well black wall/clear bottom plates using a Multidrop dispenser. After the assay plates were incubated at a 37 C/5% CO2 incubator for 5 hours, 23 nL of compounds dissolved in DMSO, positive controls or DMSO only was transferred to the assay plate by a pin tool. The plates were incubated at 37 C for 16 hours. After 1 uL of LiveBLAzerTM B/G FRET substrate was added using a Flying Reagent Dispenser, the plates were incubated at room temperature for 2 hours, and fluorescence intensity was measured by an Envision plate reader.
For cell viability readout that measures cytotoxicity, 4 ul/well of CellTiter-Glo reagent was added into the assay plates using a Flying Reagent Dispenser. After 30 min incubation at room temperature, the luminescence intensity in the plates was measured using a ViewLux plate reader.
On the % scale 0 is the no-effect control and ±100 the full control effect; potency means the concentration at half of the fitted maximal effect.

| SMILES | activity change, negative = cytotoxicity | Potency |
| --- | --- | --- |
| C[N+]1(CC2COC(c3ccccc3)(C3CCCCC3)O2)CCCCC1 (stereo not given) | -13.4% (inactive) |  |
| OCc1cc(C(O)CNCCCCCCOCCCCc2ccccc2)ccc1O (stereo not given) |  | inactive and 26.6 µM (active) |
| CN1CCC(N(Cc2cccs2)c2ccccc2)CC1 | 16.7% (inactive) |  |
| CN(C)c1ccc(/C=C/c2ccc([N+](=O)[O-])cc2)cc1 | -6.1% [at 8.08 µM] (inactive) |  |
| OC(C#CCN1CCCC1)(c1ccccc1)c1ccccc1 | 7.48% (inactive) |  |
| CN(C)CCN(Cc1ccccc1)c1ccccn1 | 31.2% (inactive) |  |
| CN(C)c1ccc(C(c2ccccc2)c2ccc(N(C)C)cc2)cc1 | -12.9% (inactive) |  |
| CC1=CCCC(C)(C)C12CCC(C)O2 (stereo not given) | 18% (inactive) |  |
| CCCn1cnc2c1c(=O)n(CCCCC(C)=O)c(=O)n2C | 13.9% (inactive) |  |
| CCN(CC)c1ccc2c(-c3ccccc3C(=O)O)c3ccc(=[N+](CC)CC)cc-3oc2c1 | -21.7% (inactive) |  |
| CCOC(=O)Cc1cccc2ccccc12 | 23.2% (inactive) |  |
| C=C(C)C(=O)OCCOCC | 22.2% [at 95.3 µM] (inactive) |  |
| CN1C[C@H]2c3ccccc3Oc3ccc(Cl)cc3[C@@H]2C1 | 7.77% (inactive) |  |
| CC(CSC(=O)c1ccccc1)C(=O)N1C[C@@H](Sc2ccccc2)C[C@H]1C(=O)O (stereo not given in full) | 21.2% (inactive) |  |
| CC[N+]1(CC)CCC(=C(c2ccccc2)c2ccccc2)C1C (stereo not given) | -16.2% (inactive) |  |
| O=C(O)c1ccc(-n2nc(-c3ccccc3O)nc2-c2ccccc2O)cc1 |  | 13.3 µM (active) |
| C=CCOC(=O)CCC1CCCCC1 | -21.6% (inactive) |  |
| CCOCC(O)COc1ccc(NC(=O)CC[S+](C)C)cc1 (stereo not given) | 10.8% (inactive) |  |
| CCNc1cc(O)ccc1C | -16.1% (inactive) |  |
| COc1ccc(C(=O)N2CCN(CC(=O)N3CCOCC3)CC2)cc1 | 8.35% (inactive) |  |

| SMILES | activity change, negative = cytotoxicity | Potency |
| --- | --- | --- |
| CN(C)CCCN1c2ccccc2Sc2ccccc21 | 25.7% [at 39.1 µM] (inactive) |  |
| CCN(CC)CCNC(=O)c1cc(Br)c(N)cc1OC | 27.9% (inactive) |  |
| OC[C@H]1O[C@@H](OCCc2ccc(O)cc2)[C@H](O)[C@@H](O)[C@@H]1O | -8.27% (inactive) |  |
| CCC(C)O (stereo not given) | -7.28% [at 95.3 µM] (inactive) |  |
| CCCCCCCCCCCCCCCCCCOS(=O)(=O)O |  | 61.1 µM (active) |
| Nc1ccc(N)c2c1C(=O)c1ccccc1C2=O | -15.4% (inactive) |  |
| O=CC1CC=CCC1 (stereo not given) | -11.9% (inactive) |  |
| C=CC1CC2C=CC1C2 (stereo not given) | 22.6% (inactive) |  |
| S=C([S-])NCCNC(=S)[S-].[Mn+2] | -20.2% (inactive) |  |
| CCCCCCCC#N | -11.8% (inactive) |  |
| c1cc(CCCc2ccncc2)ccn1 | 8.77% (inactive) |  |
| Cc1cc(C(=O)O)ccc1[N+](=O)[O-] | -7.34% (inactive) |  |
| Cc1c(N)cccc1[N+](=O)[O-] | 10.4% [at 95.3 µM] (inactive) |  |
| CN(C)CCN(Cc1ccc(Cl)cc1)c1ccccn1 | -0.0001% [at 39.1 µM] (inactive) |  |
| CCCCCCCCCCCC(=O)OC[C@@H](O)[C@H]1OC[C@H](OCCO)[C@H]1OCCO | -18.8% (inactive) |  |
| O=C(O)C1(C(=O)Nc2ccc(Cl)cc2Cl)CC1 | -28.4% (inactive) |  |
| CC(C)CC(=O)C1C(=O)c2ccccc2C1=O | 13.9% (inactive) |  |
| CCCCC(CC)COC(=O)CCCCCCCCC(=O)OCC(CC)CCCC (stereo not given) | -17.4% (inactive) |  |
| Clc1ccc2c(c1)CCc1cccnc1C2=C1CCNCC1 | -23.2% (inactive) |  |
| OCCNCc1ccccc1 | -19.8% (inactive) |  |

From PubChem BioAssay (Tox21)
